Records with an inconclusive call do not appear. The source made the active and inactive calls. Calls come from the whole dose curve; as a rule, active = well fitted curve in the direction sought with a large enough effect; inconclusive = small, poorly fitted or top-dose-only effect, or another doubt; inactive = no such curve, though single readings can be large; an effect the other way counts as inactive or inconclusive. *1 amine or outer side, *2 acyl side, *3 side chain or, on linkers, in order; H or OH if unused. Where a SMILES comes first, the peptide text is derived from it. Bridges are numbered along the chain shown (N, C = ends). [ ]: non-standard residue; d: D form. The star is where a group is joined. ξ: configuration not given here. X10 = NC1=NCCC(C(N[*:1])C(=O)[*:2])N1; ΔAla(3-NHCONH2) = NC(=O)NC=C(N)C(=O)O; ξβ3hOrn = NCCCC(N)CC(=O)*; Dap = NC[CH](N)C(=O)O
How the values were obtained:
[1] = system: MCC-13; assay: qHTS assay to identify novel small-molecules to repurpose for Merkel cell carcinoma treatment (AID 1296009); settings: MCC and control cell lines, CellTiter-Glo viability, 72 h; series mostly up to 46 µM; note: nearly all actives have a fitted effect of over 60% in size
Outline: (§1)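 After compound transfer in DMSO, plates were kept 72 hr at 37 degree celsius. Luminescent ATP signal from CellTiter-Glo served as viability measure, normalized against DMSO and no-cell controls.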

[2] = system: MCC-26; assay: as above; settings: MCC and control cell lines, CellTiter-Glo viability, 72 h; series mostly up to 46 µM
Outline: as §1

[3] = system: MKL-1; assay: as above; settings: MCC and control cell lines, CellTiter-Glo viability, 72 h; series mostly up to 46 µM
Outline: as §1

[4] = system: MKL-2; assay: as above; settings: MCC and control cell lines, CellTiter-Glo viability, 72 h; series mostly up to 46 µM
Outline: as §1

[5] = system: UISO; assay: as above; settings: MCC and control cell lines, CellTiter-Glo viability, 72 h; series mostly up to 46 µM
Outline: as §1

[6] = system: WaGa; assay: as above; settings: MCC and control cell lines, CellTiter-Glo viability, 72 h; series mostly up to 46 µM
Outline: as §1

[7] = system: C33A; assay: Primary qHTS to identify gynecologic anti-cancer compounds using libraries of approved drugs and bioactive compounds (AID 1345084); settings: Gynecologic cancer cell panel viability, ATPlite luminescence, 48 h; series mostly up to 57.5 µM; note: nearly all actives have a fitted effect of over 55% in size
Outline: (§2)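 ATP-based viability (ATPlite), 1,000 cells/well, 16 h pre-incubation, 48 h compound at 37 C, 5% CO2, 15 min RT before read.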

[8] = system: CAOV3; assay: as above; settings: Gynecologic cancer cell panel viability, ATPlite luminescence, 48 h; series mostly up to 57.5 µM
Outline: as §2

[9] = system: CASKI; assay: as above; settings: Gynecologic cancer cell panel viability, ATPlite luminescence, 48 h; series mostly up to 57.5 µM
Outline: as §2

[10] = system: Es-2; assay: as above; settings: Gynecologic cancer cell panel viability, ATPlite luminescence, 48 h; series mostly up to 57.5 µM
Outline: as §2

[11] = system: HeLa; assay: as above; settings: Gynecologic cancer cell panel viability, ATPlite luminescence, 48 h; series mostly up to 57.5 µM
Outline: as §2

[12] = system: Hek293T; assay: as above; settings: Gynecologic cancer cell panel viability, ATPlite luminescence, 48 h, control line for the selectivity index; series mostly up to 57.5 µM
Outline: as §2

[13] = system: JEG-3; assay: as above; settings: Gynecologic cancer cell panel viability, ATPlite luminescence, 48 h; series mostly up to 57.5 µM
Outline: as §2

[14] = system: OV90; assay: as above; settings: Gynecologic cancer cell panel viability, ATPlite luminescence, 48 h; series mostly up to 57.5 µM
Outline: as §2

[15] = system: PA-1; assay: as above; settings: Gynecologic cancer cell panel viability, ATPlite luminescence, 48 h; series mostly up to 57.5 µM
Outline: as §2

[16] = system: Tov-21-G; assay: as above; settings: Gynecologic cancer cell panel viability, ATPlite luminescence, 48 h; series mostly up to 57.5 µM
Outline: as §2

[17] = system: SKOV3; assay: as above; settings: Gynecologic cancer cell panel viability, ATPlite luminescence, 48 h; series mostly up to 57.5 µM
Outline: as §2
% is set by controls: 0 for no effect and ±100 for the full control effect; potency is the fitted concentration of half-maximal effect.

c1ccc2occc2c1
inactive: Potency [1] | Potency [2] | Potency [3] | Potency [4] | Potency [5] | Potency [6] | Potency [7] | Potency [8] | Potency [9] | Potency [10] | Potency [11] | Potency [12] | Potency [13] | Potency [14] | Potency [15] | Potency [16]

Nc1c(NC/C=C\COc2cc(CN3CCCCC3)ccn2)c(=O)c1=O
inactive: Potency [1] | Potency [2] | Potency [3] | Potency [4] | Potency [5] | Potency [6] | Potency [7] | Potency [9] | Potency [10] | Potency [11] | Potency [12] | Potency [13] | Potency [14] | Potency [15] | Potency [17] | Potency [16]

Cc1cc2nc3ccc(=[N+](C)C)cc-3sc2cc1N
active: Potency [1] 2.99 µM | Potency [2] 11.9 µM | Potency [3] 0.596 µM | Potency [4] 0.531 µM | Potency [5] 1.68 µM | Potency [6] 0.668 µM | Potency [7] 3.98 µM | Potency [9] 12.6 µM | Potency [10] 14.1 µM | Potency [12] 14.1 µM | Potency [14] 22.4 µM | Potency [15] 3.55 µM | Potency [17] 35.5 µM | Potency [16] 28.2 µM

CN1Cc2cc(C(=O)N3CCC(C4CCNCC4)CC3)ccc2NC(CC(=O)O)C1=O (stereo not drawn)
inactive: Potency [1] | Potency [2] | Potency [3] | Potency [4] | Potency [5] | Potency [6] | Potency [7] | Potency [8] | Potency [9] | Potency [10] | Potency [11] | Potency [12] | Potency [13] | Potency [14] | Potency [15] | Potency [16]

C/C(=N\O)[C@@H](C)NCC(C)(C)CN[C@H](C)/C(C)=N/O
inactive: Potency [1] | Potency [2] | Potency [3] | Potency [4] | Potency [5] | Potency [6] | Potency [7] | Potency [8] | Potency [9] | Potency [10] | Potency [11] | Potency [12] | Potency [13] | Potency [15] | Potency [17] | Potency [16]

OCCc1ccccc1
inactive: Potency [1] | Potency [2] | Potency [3] | Potency [4] | Potency [5] | Potency [6] | Potency [7] | Potency [9] | Potency [10] | Potency [11] | Potency [12] | Potency [13] | Potency [15] | Potency [17] | Potency [16]

O=C(O)C1CCC1
inactive: Potency [1] | Potency [2] | Potency [3] | Potency [4] | Potency [5] | Potency [6] | Potency [7] | Potency [9] | Potency [10] | Potency [11] | Potency [12] | Potency [13] | Potency [14] | Potency [15] | Potency [17] | Potency [16]

O=[N+]([O-])c1cncn1CCN1CCOCC1
inactive: Potency [1] | Potency [2] | Potency [3] | Potency [4] | Potency [5] | Potency [6] | Potency [7] | Potency [9] | Potency [10] | Potency [11] | Potency [12] | Potency [13] | Potency [14] | Potency [15] | Potency [17] | Potency [16]

Cc1ccc(Cl)c(OCC(O)CNC(C)(C)C)c1 (stereo not drawn)
inactive: Potency [1] | Potency [2] | Potency [3] | Potency [4] | Potency [5] | Potency [6] | Potency [7] | Potency [8] | Potency [9] | Potency [10] | Potency [11] | Potency [13] | Potency [14] | Potency [17]

CC(C)C(=O)Nc1cccc(C2CN3CCSC3=N2)c1 (stereo not drawn)
inactive: Potency [1] | Potency [2] | Potency [3] | Potency [4] | Potency [5] | Potency [6] | Potency [7] | Potency [9] | Potency [10] | Potency [11] | Potency [12] | Potency [13] | Potency [14] | Potency [15] | Potency [17] | Potency [16]

N[C@@H](Cc1cc(I)c(O)c(I)c1)C(=O)O
inactive: Potency [1] | Potency [2] | Potency [3] | Potency [4] | Potency [5] | Potency [6] | Potency [7] | Potency [8] | Potency [9] | Potency [10] | Potency [11] | Potency [12] | Potency [13] | Potency [14] | Potency [15] | Potency [17] | Potency [16]

C[C@H]1C[C@H](O)c2ccsc2S1(=O)=O
inactive: Potency [1] | Potency [2] | Potency [3] | Potency [4] | Potency [5] | Potency [6] | Potency [7] | Potency [8] | Potency [9] | Potency [10] | Potency [11] | Potency [12] | Potency [13] | Potency [14] | Potency [15] | Potency [16]

COC(=O)c1ccc(NC(C)=O)cc1OC
inactive: Potency [1] | Potency [2] | Potency [3] | Potency [4] | Potency [5] | Potency [6] | Potency [7] | Potency [8] | Potency [9] | Potency [10] | Potency [11] | Potency [12] | Potency [13] | Potency [14] | Potency [15] | Potency [17] | Potency [16]

CCN(CC)CCN
inactive: Potency [1] | Potency [2] | Potency [3] | Potency [4] | Potency [5] | Potency [6] | Potency [7] | Potency [8] | Potency [9] | Potency [10] | Potency [11] | Potency [12] | Potency [13] | Potency [15] | Potency [17] | Potency [16]

Cc1onc(-c2c(Cl)cccc2Cl)c1C(=O)Cl
inactive: Potency [1] | Potency [2] | Potency [3] | Potency [4] | Potency [5] | Potency [6] | Potency [7] | Potency [9] | Potency [10] | Potency [11] | Potency [12] | Potency [13] | Potency [14] | Potency [15] | Potency [17] | Potency [16]

NCCCC(N)CC(=O)NCC1NC(=O)C(CO)NC(=O)C(N)CNC(=O)C(C2CCN=C(N)N2)NC(=O)C(=CNC(N)=O)NC1=O (stereo not drawn) (H-[Dap]S[Dap](ξβ3hOrn)[ΔAla(3-NHCONH2)][X10]; lactam 1-C; configuration not given here)
inactive: activity change, negative = cytotoxicity [1] 7.39% [at 0.597 µM] | activity change, negative = cytotoxicity [2] 12.9% [at 0.597 µM] | activity change, negative = cytotoxicity [3] 3.4% [at 0.597 µM] | activity change, negative = cytotoxicity [4] 1.36% [at 0.597 µM] | activity change, negative = cytotoxicity [5] 24.3% [at 0.597 µM] | activity change, negative = cytotoxicity [6] 13.5% [at 0.597 µM] | activity change, negative = cytotoxicity [7] 15.1% [at 0.462 µM] | activity change, negative = cytotoxicity [8] 10.4% [at 0.462 µM] | activity change, negative = cytotoxicity [9] 9.08% [at 0.462 µM] | activity change, negative = cytotoxicity [10] -0.941% [at 0.462 µM] | activity change, negative = cytotoxicity [11] -1.14% [at 0.462 µM] | activity change, negative = cytotoxicity [12] -1.45% [at 0.462 µM] | activity change, negative = cytotoxicity [13] 1.16% [at 0.462 µM] | activity change, negative = cytotoxicity [14] -2.62% [at 0.462 µM] | activity change, negative = cytotoxicity [15] 8.19% [at 0.462 µM] | activity change, negative = cytotoxicity [16] 4.2% [at 0.462 µM]

Source: PubChem BioAssay (NCATS)
